From PubChem BioAssay (EPA / NIEHS)
A structure can be active in one record and inactive in another. Activity calls are given as the source filed them. How the source made its calls: active means hit-call score of the fitted dose curve at least 0.9, where 1 is the maximum; inconclusive means response in the unintended direction; inactive means score below 0.9.

Experiment: IUF_NPC2-5_cytotoxicity_120hr: Cytotoxicity Assessment at 120 hours in the Leibniz Research Institute for Environmental Medicine (IUF) Neural Progenitor Cell Migration and Differentiation Assay (NPC2-5) (AID 2284307);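 on AC50: LDH released into supernatant as membrane damage marker via resorufin fluorescence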
Experimental: IUF_NPC2-5 is a cell-based, multiplexed assay that uses hNPC, a human primary neural progenitor cells, with measurements taken at 72 or 120 hours after chemical dosing in a 96-well plate. Human neural progenitor cells (hNPC) are generated from human fetal brain cortex at gestational week (GW) 16-19. In the neural progenitor cell migration and differentiation assay (NPC2-5), hNPCs grown as spheres are plated on an extracellular matrix and migrate and differentiate out of the sphere core. The processes radial glia migration, neuronal and oligodendrocyte migration as well as neuronal differentiation, neuronal morphology and oligodendrocyte differentiation are studied using automated phase contrast imaging and automated fluorescence imaging in combination with high content image analysis. In parallel, the cell viability is assessed using an alamar blue viability assay and the cytotoxicity using a lactate dehydrogenase dependent membrane integrity assay.IUF_NPC2-5_cytotoxicity_120hr is one of 12 assay components measured from the IUF_NPC2-5 assay. It is designed to measure cytotoxicity at 120hr due to loss of membrane integrity. LDH measurements are performed from medium supernatants of each well and are based on the reduction of resazurin to resorufin measured as fluorescence signal (relative fluorescence unit) in a multiplate reader. Data from the IUF_NPC2-5_cytotoxicity_120hr component was analyzed at the endpoint IUF_NPC2-5_cytotoxicity_120hr in the positive analysis fitting direction relative to the dynamic range and baseline of activity. Using a type of viability reporter, gain-of-signal activity can be used to understand cytotoxicity effects.
Culture protocol: After the cell expansion period the cells are cultured for up to four weeks in which they are passaged every week as described in 3.6. Between one to three days after passaging spheres at a size of 0.3 mm are picked for the test method. For the assessment of neural progenitor cell migration and differentiation, the spheres are plated on poly-D-lysine/laminin coated 96-well flat bottom plates in differentiation medium (N2) to initiate migration and differentiation. Thereby one 0.3 mm big sphere is plated in the middle of a well. The differentiation medium consists of DMEM and Ham's F12 at a ratio of 3 to 1 supplemented with 1% N2 and 1% penicillin and streptomycin. Within 5 days NPCs radially migrate out of the sphere core and differentiate into radial glia cells (nestin positive), neurons (TUBB3 positive), oligodendrocytes (O4 positive) and astrocytes (GFAP positive). Cultivation during the test method is performed at 37C and 5% CO2 at a ph of 7.2-7.6.Exposure: 0.3 mm big hNPC are plated in the already prepared test conditions. Exposure starts at day 0 of differentiation and is continued over five days of differentiation until the experiment is terminated. Cells are fed with fresh medium at day 3 of differentiation. Therefore, half of the test condition solution (e.g. solvent control or compound dilution) is replaced by freshly prepared test condition solution.Test Method: Migration distance and cytotoxicity is determined after 72 hours based on brightfield images of each well. The assay is terminated by the assessment of cell viability and cytotoxicity as well as cell fixation after 120 h. Immunocytochemistry is performed for Hoechst positive nuclei, TUBB3 positive neurons and O4 positive oligodendrocytes. On the ICC images, migration after 120 hours, neuronal and oligodendrocyte number, neuronal morphology and neuron/oligodendrocyte specific migration is assessed. immunocytochemical staining (ICC) generates an image for each sphere. The plates are scanned using an automated high content imaging device and all nuclei and their positions are determined automatically based on their intensity and size. Images are imported to the Omnisphero software to run the image analysis that measures the following endpoints. […]

Row | Compound | outcome | AC50
1 | O=S(=O)(O)C(F)(F)C(F)(F)C(F)(F)C(F)(F)C(F)(F)C(F)(F)C(F)(F)C(F)(F)F | inactive | 62.4 µM (active)
2 | CCC(C)(C)C(=O)OC1=C(c2ccc(Cl)cc2Cl)C(=O)OC12CCCCC2 | inactive | 
3 | O=C(O)C(F)(F)C(F)(F)C(F)(F)C(F)(F)C(F)(F)C(F)(F)C(F)(F)F | inactive | 
4 | CC(C)N(C(=O)COc1nnc(C(F)(F)F)s1)c1ccc(F)cc1 |  | 0.0343 µM (active)
5 | O=S1OCC2C(CO1)C1(Cl)C(Cl)=C(Cl)C2(Cl)C1(Cl)Cl (centres undefined) | inactive | 
6 | CC1(c2ccc(Oc3ccccc3)cc2)OC(=O)N(Nc2ccccc2)C1=O (centres undefined) | inactive | 
7 | CNC(=O)CSP(=S)(OC)OC | inactive | 
8 | O=[N+]([O-])/N=C1\NCCN1Cc1ccc(Cl)nc1 | inactive | 
9 | COP(=S)(OC)Oc1ccc([N+](=O)[O-])cc1 | inactive | 
10 | CC1(C)C(C=C(Cl)Cl)C1C(=O)OC(C#N)c1ccc(F)c(Oc2ccccc2)c1 (centres undefined) | inactive | 
11 | O=C(O)COc1ccc(Cl)cc1Cl | inactive | 
12 | CC[C@H](C)[C@H]1O[C@]2(C=C[C@@H]1C)C[C@@H]1C[C@@H](C/C=C(\C)[C@@H](O[C@H]3C[C@H](OC)[C@@H](O[C@H]4C[C@H](OC)[C@@H](O)[C@H](C)O4)[C@H](C)O3)[C@@H](C)/C=C/C=C3\CO[C@@H]4[C@H](O)C(C)=C[C@@H](C(=O)O1)[C@]34O)O2 (tested in a mixture with another compound) |  | 6.89 µM (active)
13 | COP(=O)(OC)OC=C(Cl)Cl |  | 89 µM (active)
